Measured values reported in PubChem BioAssay AID1845227 (National Center for Advancing Translational Sciences (NCATS), 2023).
Inconclusive results are not listed. Active and inactive are the calls of the source. The call rests on the fitted dose curve; in most records, active means well fitted inhibition curve with a large enough effect; inconclusive means small, poorly fitted or top-dose-only effect; inactive means no such curve, though single readings can be large or run the other way.

What follows are molecules tested against Luciferin 4-monooxygenase (Photinus pyralis) (UniProt P08659) (assay: Confirmatory firefly luciferase (FLuc) qHTS assay for identification of artifact compounds). Settings: purified FLuc enzyme, luminescence, 5 min; series mostly up to 38.9 µM.
Procedure, shortened: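 Compounds mixed 15 min with 10 uM luciferin/10 uM ATP, then 10 nM firefly luciferase added for 5 min at pH 7.6. Luminescence percent inhibition, scaled to no-enzyme and DMSO controls, fitted to Hill equation.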

Potency, inactive:
CCN(C(=O)Cn1nc(Cc2cccnc2)c2ccccc2c1=O)c1cc(C)ccc1C
COc1ccc(-c2ccc(=O)n(CC(=O)Nc3ccc(OC)c(OC)c3)n2)cc1
Cc1nc(-c2ccc(Cl)cc2)sc1CCNC(=O)c1ccco1
COc1cccc(NC(=O)CSc2nc3cc(OC)c(OC)cc3c3nc(-c4ccccc4)nn23)c1
O=C(Nc1ccccc1-c1nc2ccccc2s1)c1cc(Cl)cc(Cl)c1
CCOC(=O)c1c(C)[nH]c(C)c1S(=O)(=O)N1CCC(C(=O)NCc2ccc(OC)cc2)CC1
Cc1cccc(C(=O)Nc2ccc(-c3nc4ncccc4o3)cc2C)c1
Cc1ccc(Nc2c(-c3ccsc3)nc3cccc(C)n23)cc1
Cc1ccc2oc(C(=O)Nc3ccc(S(=O)(=O)N(C)c4ccccc4)cc3)cc(=O)c2c1
Cc1cccc(CSc2nc3cc(C(=O)NC4CCCC4)ccc3c(=O)n2Cc2ccccc2)c1
COc1ccc(CNC(=O)C(C)n2nc(C)c3c(C)n(-c4ccccc4)nc3c2=O)c(OC)c1 (stereo unspecified)
COc1ccc(C(=O)Nc2ccc3oc(-c4cccnc4)nc3c2)cc1
CC(=O)c1ccc(NS(=O)(=O)c2ccc(-c3cc(C)no3)s2)cc1
Cn1c(=O)[nH]c2cc(-c3noc(-c4cccc(Cl)c4)n3)ccc21
O=C(Nc1ccc(Br)cc1)c1cc(-c2cccs2)nc2ccccc12
Ic1ccc(Nc2nc(NCCN3CCOCC3)nc(N3CCOCC3)n2)cc1
